Holding throughout (assay): NCI-60 one-dose screen, 48 h (100 = growth as untreated, 0 = no growth, -100 = all killed)
What all share (conditions): 10 µM unless noted

The test system of assay [1] is T-47D breast.
In assay [2] the test system is BT-549 breast.
Assay [3] concerns MDA-MB-435 melanoma.
Assay [4] has as its system SW-620 colon.
For assay [5], the system named is MCF7 breast.
Assay [6] concerns HCT-116 colon.
In assay [7] the test system is HCC-2998 colon.
The test system of assay [8] is KM12 colon.

Structures are written as SMILES. Compounds without any hit were thinned out: in the full panel of roughly 83,000, 20% have a hit.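 Cell lines were cultured in 96-well plates, exposed to a single compound concentration, and assessed for percent growth 48 hours later.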 Unmarked numbers belong to inactive results. Calls of active or inactive are those of the source. How the source made its calls: active means growth percent below 10; inactive means the rest.

Consider `CC(C)(C)NCC(O)COc1c(Br)c(Br)c(Br)c2c1OC(C)(C)C2` (centres undefined), for which the growth is -26.4% (active) in assay [1]; 32.7% in assay [2]; -68.6% (active) in assay [3]; -97.5% (active) in assay [4]; -74.2% (active) in assay [5]; -26.5% (active) in assay [6]. For the same compound, the growth in assay [7] was -74.9% (active); in assay [8], -80.7% (active).

`C=C1C(=O)O[C@H]2[C@H]1CC/C(C(=O)NCCOCCOCC(=O)Nc1ccc(OC)c(C(N)=O)c1O)=C\CC[C@@]1(C)O[C@@H]21`: the growth in assay [1] is 70.6%; in assay [2], 86.2%; in assay [3], 104%; in assay [4], 80.1%; in assay [5], 83.6%; in assay [6], 81.2%. In addition, the growth in assay [7] is 104%; in assay [8], 101%.

As for `Cc1nccc2c3ccc(OCc4cn(-c5ccc(Br)cc5)nn4)cc3n(CCCc3ccccc3)c12`, the growth in assay [1] is 104%; in assay [2], 53.5%; in assay [3] it was 18.7%; in assay [4], 2.21% (active); in assay [5], 12.5%; in assay [6] it was 30.6%. The growth in assay [7] was 35.6%; in assay [8] it was 8.07% (active).

As for `O=[N+]([O-])c1ccccc1NC1c2ccccc2Oc2ccccc21`, the growth in assay [1] is 76.5%; in assay [2], 54.8%; in assay [3], -47.7% (active); in assay [4], 19.8%; in assay [5], 57.1%; in assay [6], 30.3%. Further, the growth is 66% in assay [7] and 26.3% in assay [8].

Turning to `O=C(Nc1ccc(-n2cc(-c3ccncc3)c(-c3ccc(O)c(Cl)c3)n2)cc1)c1cc(C(F)(F)F)cc(C(F)(F)F)c1`, the growth in assay [1] is 60.7%; in assay [2], 53.3%; in assay [3] it was 45.9%; in assay [4] it was 76.2%; in assay [5] it was 58%; in assay [6], 40.3%. Moreover, the growth in assay [7] was 83.6%; in assay [8] it was 42.3%.

As to `CC(C)C(=O)Nc1nc2c(s1)CCCc1ccn(S(=O)(=O)c3ccccc3)c1-2`, the growth in assay [1] was 91.9%; in assay [2], 89.8%; in assay [3], 106%; in assay [4], 105%; in assay [5], 86.3%; in assay [6] it was 78.9%. Moreover, the growth in assay [7] was 106%; in assay [8], 97.1%.

`CCc1c(C)c2cc3nc(NCc4ccccc4)oc3c(C)c2oc1=O`: the growth in assay [1] is 47.2%; in assay [2], 32.6%; in assay [3], 47.7%; in assay [4], 95.8%; in assay [5] it was 73.1%; in assay [6], 57.2%. Moreover, the growth in assay [7] was 79.6%; in assay [8] it was 83.5%.

As for `CC(=O)CC/C=C(\C)[C@H](O)[C@H](C)C(=O)O[C@H]1C[C@H](C)C=C2C=C[C@@]3(C)O[C@@H](O)CC(=O)[C@]3(C)[C@H]21`, the growth in assay [1] was -26.6% (active); in assay [2], -57% (active); in assay [3] it was -88.3% (active); in assay [4], 1.02% (active); in assay [5], -4.71% (active); in assay [6], -20.3% (active). In addition, the figures for the growth in assay [7] and in assay [8] were -81.9% (active) and -10% (active), respectively.

As to `Cc1[nH]c2ccc(F)cc2c1CCNC(=O)C1CCN(C(=O)c2ccc(-c3ccccc3)cc2)CC1`, the growth is -32.2% (active) in assay [1]; 40.8% in assay [2]; 56.8% in assay [3]; 69.3% in assay [4]; 16.5% in assay [5]; 32.5% in assay [6]. Also, the growth in assay [7] was 57%; in assay [8] it was 43.3%.

In the case of `Nc1nc(Nc2ccc(OCc3cccc(F)c3)cc2)c2c(n1)[nH]c1ccc(O)cc12`, the growth is -59.8% (active) in assay [1]; -84.9% (active) in assay [2]; -41% (active) in assay [3]; -49.5% (active) in assay [4]; -82.7% (active) in assay [5]; -97.1% (active) in assay [6]. For the same compound, the growth was -17.6% (active) in assay [7] and -48% (active) in assay [8].

`CN(C)c1ccc(/C=c2\s/c(=C\C(=O)C(C)(C)C)[nH]c2=O)cc1`: the growth was 81.4% in assay [1]; 97.3% in assay [2]; 89.3% in assay [3]; 101% in assay [4]; 86.7% in assay [5]; 91.2% in assay [6]. Besides, the results for the growth in assay [7] and in assay [8] were 107% and 81.9%, respectively.

Consider `Fc1cccc(F)c1C#Cc1ccc2cccnc2c1`, for which the growth is 22.3% in assay [1]; 95.6% in assay [2]; 107% in assay [3]; 90.5% in assay [4]; 14.8% in assay [5]; 74.6% in assay [6]. In addition, the growth was 68.6% in assay [7] and 79.1% in assay [8].

Take `COc1cc(-c2nc(N)n(CC(=O)Nc3ccc(/C(C)=N\O)cc3)n2)cc(OC)c1OC`: the growth in assay [1] was 91.2%; in assay [2], 108%; in assay [3], 82%; in assay [4], 95.2%; in assay [5], 89.2%; in assay [6], 101%. In addition, the growth in assay [7] is 102%; in assay [8] it was 97.3%.

In the case of `COc1ccc(Cl)cc1NC(=O)c1cc2c(n1C)-c1nc(NC(=O)C(C)C)sc1CC2`, the growth was 68.2% in assay [1]; 53% in assay [2]; 93.8% in assay [3]; 90.5% in assay [4]; 84.5% in assay [5]; 44.6% in assay [6]. Also, the growth is 122% in assay [7] and 92.7% in assay [8].

Regarding `COc1cc(-c2nc(SCC(=O)Nc3ccc(C(C)=O)cc3)[nH]c(=O)c2C#N)cc(OC)c1OC`, the growth in assay [1] was 35.9%; in assay [2] it was 36.8%; in assay [3], -46.1% (active); in assay [4] it was 25.8%; in assay [5], 18.2%; in assay [6] it was 3.92% (active). The growth in assay [7] is 21%; in assay [8], 16.8%.

Regarding `O=[N+]([O-])c1ccc(NS(=O)(=O)c2cc(Cl)ccc2Cl)c2ccccc12`, the growth in assay [1] was 56%; in assay [2], 48%; in assay [3], 52.3%; in assay [4] it was 64.4%; in assay [5], 46.4%; in assay [6], 45%. Also, the growth in assay [7] was 32.2%; in assay [8] it was 40.5%.

On to `Clc1ccc2c(c1)nnn1c3ncccc3c(Br)c21`, for which the growth in assay [1] was 60.7%; in assay [2], 72.1%; in assay [3] it was 95.2%; in assay [4], 78.9%; in assay [5], 64.2%; in assay [6], 68.4%. Also, the results for the growth in assay [7] and in assay [8] were 108% and 86.4%, respectively.

`COc1ccccc1NC(=O)COc1ccc(/C=C2/Oc3cc4occc4c(OC)c3C2=O)cc1OC`: the growth in assay [1] was 86.4%; in assay [2], 93%; in assay [3], 107%; in assay [4], 111%; in assay [5], 99.4%; in assay [6] it was 102%. The growth in assay [7] was 106%; in assay [8], 97.8%.

As to `O=C1C(Cl)=C(Nc2ccccc2)C(=O)C(Cl)=C1Nc1ccccc1`, the growth is 98.4% in assay [1]; 112% in assay [2]; 104% in assay [3]; 107% in assay [4]; 105% in assay [5]; 112% in assay [6]. In addition, the growth in assay [7] and in assay [8] was 116% in each case.

As to `Nc1c(C(=O)O)[nH]c(=O)[nH]c1=O`, the growth was 104% in assay [1]; 107% in assay [2]; 108% in assay [3]; 108% in assay [4]; 95.6% in assay [5]; 96.8% in assay [6]. The figures for the growth in assay [7] and in assay [8] were 105% and 106%, respectively.

Take `O=C(Nc1ccc(-n2cc(-c3ccncc3)c(-c3ccc(O)c(Cl)c3)n2)cc1)c1ccc(Cl)c(C(F)(F)F)c1`: the growth in assay [1] is 39.8%; in assay [2], 14.9%; in assay [3] it was 16%; in assay [4] it was 26.7%; in assay [5] it was 20.9%; in assay [6], 9.26% (active). Further, the growth is 25.9% in assay [7] and 15% in assay [8].

On to `COc1cc(NC(C)CCCN2C(=O)c3ccccc3C2=O)c2nccc(C)c2c1OC` (centres undefined), for which the growth is 78.2% in assay [1]; 113% in assay [2]; 104% in assay [3]; 93.5% in assay [4]; 40.4% in assay [5]; 87.8% in assay [6]. Further, the figures for the growth in assay [7] and in assay [8] were 113% and 97.4%, respectively.

As to `O=C1c2ccccc2OC=C(c2ccccc2)N1CCCCNc1ccc(F)cc1`, the growth in assay [1] is 36.3%; in assay [2], 59.1%; in assay [3] it was 108%; in assay [4] it was 103%; in assay [5], 85.6%; in assay [6] it was 59.4%. Moreover, the growth was 104% in assay [7] and 84.4% in assay [8].

Consider `CCOC(=O)C(C)(CSSCC(C)(NC(=O)c1ccc2ccccc2c1)C(=O)OCC)NC(=O)c1ccc2ccccc2c1` (centres undefined), for which the growth is 86.6% in assay [1]; 138% in assay [2]; 96.3% in assay [3]; 96.5% in assay [4]; 92.2% in assay [5]; 47% in assay [6]. Besides, the growth in assay [7] is 119%; in assay [8] it was 107%.

Turning to `NS(=O)(=O)c1ccc(CCN2C(=O)/C(=C\c3ccc(Cl)cc3)C=C2c2ccc(Oc3ccccc3)cc2)cc1`, the growth in assay [1] was 66.7%; in assay [2], 92.2%; in assay [3], 78.8%; in assay [4], 83%; in assay [5], 39.3%; in assay [6] it was 65%. Further, the growth in assay [7] was 89%; in assay [8], 62.4%.

On to `c1ccc(-c2nc3sc(C(c4ccccc4)c4ccccc4)nn3c2-c2ccccc2)cc1`, for which the growth was 92.6% in assay [1]; 96% in assay [2]; 98.9% in assay [3]; 91.6% in assay [4]; 90.8% in assay [5]; 84% in assay [6]. The growth was 109% in assay [7] and 96.1% in assay [8].

With `C=CCOc1ccc(/C(Cl)=N/N=C(\Cl)c2cc(OC)c(OC)c(OC)c2)cc1`, the growth in assay [1] is 47.6%; in assay [2], 89.5%; in assay [3] it was 80.6%; in assay [4] it was 68.3%; in assay [5], 42.8%; in assay [6], 70.2%. Besides, the growth in assay [7] is 75.6%; in assay [8], 67.9%.

Turning to `COC(=O)c1oc2c(C(C)=O)c(OCCN3CCCCC3)ccc2c1C`, the growth was 129% in assay [1]; 130% in assay [2]; 80.8% in assay [3]; 103% in assay [4]; 105% in assay [5]; 89.7% in assay [6]. The growth in assay [7] was 113%; in assay [8], 102%.

For the origin of these results see PubChem BioAssay (NCI).
